Compound activity deposited in PubChem by several laboratories.
BaF3 parental = reduces parental Ba/F3 cell viability, JAK2V617F counter-screen; CellTiter-Glo ATP luminescence; inhibition, % at 5.6 µM; hit rate 1.1% among 220,000;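 active = inhibition above a per-campaign cutoff, the mean inhibition of all tested compounds plus 3 SD, cut at about 27% in these data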;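 note: 0% = DMSO wells and 100% = JAK Inhibitor I control wells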
KLF5 inh = inhibitors of KLF5 expression; DLD-1 KLF5 promoter-luciferase reporter, luminescence; inhibition, % at 5 µM; hit rate 0.23% among 290,000; AID 1700;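 active = inhibition above a per-plate limit of that plate's mean compound inhibition plus 3 SD, cut at about 60% in these data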;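 note: 0% = DMSO wells and 100% = LY294002 at 200 µM; higher means less KLF5 promoter-driven luciferase light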
APP 5UTR inh = APP translation inhibition. SH-SY5Y APP 5'UTR-luciferase reporter, luminescence. inhibition, % at 2 µM. hit rate 0.82% among 190,000;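 active = inhibition above a set limit, derived from the sample mean plus 3 SD, cut at about 45% in these data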
IEC-6 tox = kills IEC-6 intestinal cells in KLF5 counter-screen. IEC-6 cytotoxicity, luminescence viability. inhibition, % at 5 µM. hit rate 0.78% among 290,000. AID 1825; in the data active = inhibition above about 22%;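 note: 0% = plate median of test compound wells and 100% = cytotoxic reference compound wells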
aSyn UTR inh = MLPCN primary screen, SNCA 5' untranslated region. alpha-synuclein 5'UTR reporter, inhibitor activity. inhibition, % (tested at 7.5 µM). hit rate 0.82% among 300,000; in the data active = inhibition above about 60%;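 note: H4 neuroglioblastoma cells stably carrying SNCA 5'UTR luciferase fusion; 0% = DMSO wells and 100% = positive control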
Ba/F3 V617F tox = lowers viability of Ba/F3 cells expressing EpoR and JAK2V617F; inhibition, % at 5.6 µM; AID 1446; hit rate 1.1% among 220,000; ATP luminescence;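 active = inhibition above the campaign mean plus 3 SD over all tested compounds, cut at about 24% in these data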;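 note: cytokine-independent growth of Ba/F3 cells driven by EpoR plus mutant JAK2; 0% = DMSO-treated cells and 100% = JAK inhibitor I control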
BaF3 parental 2 = parental Ba/F3 viability inhibition for JAK2V617F counter-screen; shares compounds with Ba/F3 V617F tox; CellTiter-Glo luminescence; cells kept alive by added IL-3; inhibition, % at 5.6 µM; hit rate 31% among 580;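 active = cell growth inhibition above the hit limit set in the earlier mutant JAK2 cell screen, cut at about 27% in these data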;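 note: plate controls were DMSO-treated cells for no effect and JAK Inhibitor I control wells for full effect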
JAK2V617F confrm = confirmation: loss of viability in JAK2V617F-dependent Ba/F3 cells; hit rate 66% among 580; Ba/F3 EpoR-JAK2V617F viability, CellTiter-Glo luminescence; shares compounds with Ba/F3 V617F tox; inhibition, % at 5.6 µM; AID 1521;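 active = mean inhibition above the hit cutoff derived in the earlier primary screen, cut at about 25% in these data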;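 note: 0% = DMSO-treated cells and 100% = JAK inhibitor I control wells; higher means lower luminescence from reduced cell ATP and viability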
* marks the source's active call; other numbers are inactive results; · = no result shown. An excerpt weighted towards active compounds, which were near 2.1% of everything screened.

SMILES	BaF3 parental	KLF5 inh	APP 5UTR inh	IEC-6 tox	aSyn UTR inh	Ba/F3 V617F tox	BaF3 parental 2	JAK2V617F confrm
CC1=CC(C)(C)N(S(=O)(=O)c2ccc(C)cc2)c2ccccc21	11	9	20	5	41	30*	46*	94*
Cc1sc(NC(=S)NC(=O)c2ccco2)c(C(N)=O)c1C	2	-8	-37	-2	-92	1	·	·
O=C(N/N=C/c1cc2c3c(c1O)CCCN3CCC2)c1ccccc1O	5	5	85*	-5	104*	35*	95*	96*
CSc1ncccc1C(=O)N1CCN(S(=O)(=O)c2ccccc2)CC1	·	-3	·	-4	15	·	·	·
CCc1nnc(N/N=C/c2ccccc2F)n1N	-1	6	10	102*	-28	9	·	·
O=C(O)/C=C\C(=O)Nc1ccccc1C#Cc1ccc(Br)cc1	23	-134	-158	9	-290	36*	1	15
COc1cc(C(=O)NCCC(c2ccccc2)c2ccccc2)cc(OC)c1OC	·	-23	·	-6	7	·	·	·
Cc1ccc(NC(=O)/C(=C\c2ccccc2)NC(=O)/C=C/c2ccccc2)cc1	7	-11	-14	-2	-40	72*	-4	-7
CCC(C)C(=O)Nc1c2c(nc3c1CCC3)CCCC2 (configuration not stated)	18	-6	15	8	4	32*	-6	-20
O=C(Nc1ccccc1N1CCN(C(=O)c2ccccc2)CC1)c1cc2ccccc2o1	3	7	-1	-4	·	-5	·	·
Cc1ccc(OCCn2cnc3c2c(=O)n(C)c(=O)n3C)cc1	·	6	·	9	9	·	·	·
Cc1ccccc1Nc1nc(N)nc(CCl)n1	-5	-8	·	14	-5	37*	-3	9
CC1CCC(CN2C(Nc3ccccc3)=NC[C@@H]2C)CC1 (some centres not stated)	·	-21	·	0	2	·	·	·
COc1ccc(S(=O)(=O)Nc2cc3c4c(c2)CCC(=O)N4CCC3)cc1C	·	·	·	·	14	·	·	·
Cc1ccc(C)c(-c2nc3ccc(N)cc3[nH]2)c1	26	-1	3	7	-64	33*	35*	54*
Cc1ccc(C2/C(=C(/O)c3cnn(-c4ccccc4)c3C)C(=O)C(=O)N2CCCN2CCOCC2)o1 (configuration not stated)	-3	-17	·	-2	-111	0	·	·
Cc1nn(-c2ccccc2)c(C)c1NC(=O)COc1ccc2ccccc2c1	4	9	-3	2	20	90*	-5	-5
COc1ccc(NC(=O)CN(C)C(=O)CCCN2C(=O)c3cccc4cccc(c34)C2=O)cc1	·	·	·	·	11	·	·	·
Cc1nc(Nc2ccc3c(c2)OCCO3)c2oc3ccccc3c2n1	7	-43	-15	20	-26	59*	-5	3
CC1(C)CC(=O)C(C=NCCN2CCN(C(=S)Nc3ccc(F)cc3)CC2)=C(O)C1	5	-3	0	6	-14	37*	23	40*
O=[N+]([O-])c1ccc(C[n+]2cccc3ccc4cccnc4c32)cc1	76*	28	-26	-2	-30	60*	·	·
Cc1ccccc1Cn1c(C(=O)OC(C)C)cc2c1ccn2C	0	-11	-2	10	13	0	·	·
Cc1ccc(S(=O)(=O)NC(=O)NCC2CCN(S(=O)(=O)c3ccccc3)CC2)cc1	·	-13	·	3	-18	·	·	·
O=c1c([N+](=O)[O-])cccn1Cc1cccc(Br)c1	·	-29	·	2	-9	·	·	·
C=Cn1cc[n+](CC(=O)c2ccc(Br)cc2)c1	·	-35	·	5	4	·	·	·
Cc1ccc(S(=O)(=O)N[C@@H](CC(C)C)C(=O)N2CCC(C(=O)N[C@H](C(=O)O)C(C)C)CC2)cc1	·	-38	·	3	-15	·	·	·
COCCCn1c(SCC(=O)NC2CCCC2)nnc1-c1cccs1	·	-8	·	1	-1	·	·	·
COc1ccc(NCc2ccc(OC)c(Cn3ccnc3)c2)c(OC)c1	·	2	·	-2	-13	·	·	·
